# Reference: PubChem BioAssay AID720707 (National Center for Advancing Translational Sciences (NCATS), 2013)
# Out of some 360,000 compounds screened, about 270 (0.075%) were called active. The sample as a whole holds a higher share of actives than the screen did. A number with no mark means an inactive call. Calls come from the whole dose curve; as a rule, active = well fitted activation curve with a large enough effect; inconclusive = small, poorly fitted or top-dose-only effect; inactive = no such curve, though single readings can be large or run the other way.
# Biological target: Rap guanine nucleotide exchange factor 3 (Homo sapiens) (UniProt O95398)
# Sequence (O95398 whole entry, looked up): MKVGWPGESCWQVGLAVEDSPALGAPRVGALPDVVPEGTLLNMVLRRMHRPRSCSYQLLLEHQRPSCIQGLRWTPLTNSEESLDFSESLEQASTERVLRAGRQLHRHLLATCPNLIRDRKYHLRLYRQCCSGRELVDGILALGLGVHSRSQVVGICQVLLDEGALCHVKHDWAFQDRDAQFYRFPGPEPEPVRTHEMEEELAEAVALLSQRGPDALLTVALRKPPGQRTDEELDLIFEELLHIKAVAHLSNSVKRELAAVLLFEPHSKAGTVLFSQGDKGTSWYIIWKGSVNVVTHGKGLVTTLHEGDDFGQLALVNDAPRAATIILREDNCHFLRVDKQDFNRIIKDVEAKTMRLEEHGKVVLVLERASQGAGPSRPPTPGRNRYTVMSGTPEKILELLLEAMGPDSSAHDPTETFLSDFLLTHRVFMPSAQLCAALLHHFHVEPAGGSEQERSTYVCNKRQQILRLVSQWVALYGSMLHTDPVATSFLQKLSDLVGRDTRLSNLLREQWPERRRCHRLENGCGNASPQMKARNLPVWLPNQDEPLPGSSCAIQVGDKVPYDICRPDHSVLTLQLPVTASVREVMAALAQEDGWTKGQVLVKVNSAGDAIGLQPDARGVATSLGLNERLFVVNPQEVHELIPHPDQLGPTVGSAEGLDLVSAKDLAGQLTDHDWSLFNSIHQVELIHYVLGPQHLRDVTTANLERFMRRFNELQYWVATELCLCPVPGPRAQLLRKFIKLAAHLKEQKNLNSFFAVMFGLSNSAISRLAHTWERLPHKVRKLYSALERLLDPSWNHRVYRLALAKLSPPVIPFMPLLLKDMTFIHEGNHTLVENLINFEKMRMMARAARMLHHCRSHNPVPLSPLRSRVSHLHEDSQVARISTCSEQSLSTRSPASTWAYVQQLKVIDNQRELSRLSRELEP
# Assay: qHTS for Agonist of cAMP-regulated guanine nucleotide exchange factor 3 (EPAC1): primary screen; note: nearly all actives have a fitted effect of over 60% in size
# Conditions: biochemical assay; series mostly up to 154 µM; activation: at the top concentration
# Excerpt: In multi-cellular eukaryotic organisms, the effects of cAMP are transduced by two ubiquitously-expressed intracellular cAMP receptors, the classic protein kinase A/cAMP-dependent protein kinase (PKA/cAPK) and the more recently discovered exchange protein directly activated by cAMP/cAMP-regulated guanine nucleotide exchange factor (EPAC/cAMP-GEF). Both PKA and EPAC are ubiquitously expressed in all tissues, and an increase in intracellular cAMP levels will lead to the activation of both PKA and EPAC. Therefore, careful dissections of the individual role and relative contribution of EPAC and PKA within the overall cAMP signaling in various model systems are critical for further elucidating the mechanism of cAMP signaling. To date no EPAC-specific antagonists and agonist, as well as isoform-specific agonists have been reported, and developing EPAC-specific pharmacological probes to determine the physiological functions that EPAC play in the overall cAMP-mediated signaling remains a major challenge within the research field. Furthermore, identified regulators of EPAC may lead to new mechanism-based therapeutic strategies specifically targeting the EPAC / cAMP-signaling components as EPAC has been implicated to play important roles in major human pathological conditions such as diabetes, heart disease, and cancer.
# This qHTS will be used to screen the Molecular Libraries Small Molecule Repository (MLSMR) as a concentration-titration series using the NCGC unique quantitative screening (qHTS) platform to find activators for EPAC1. In addition, this assay will also be used as a counterscreen for the EPAC2 qHTS. This fluorescent based assay is developed and validated for EPAC1 that measures exchange using EPAC effector Rap1 complex with BODIPY-GDP, a GDP analog with a tethered fluorophores. Activators are identified by monitoring the change in fluorescence signal as the exchanged free BODIPY-GDP has a reduced fluorescence compared to Rap1-bound BODIPY-GDP. Increase in signal (activation) is the desired outcome for the EPAC1 agonist while no activity in this assay is desired for the EPAC2 agonist counterscreen.
# [1] de Rooij, J., Zwartkruis, F. J., Verheijen, M. H., Cool, R. H., Nijman, S. M., Wittinghofer, A., and Bos, J.L. (1998) Nature 396, 474-477
# NIH Chemical Genomics Center [NCGC]
# NIH Molecular Libraries Probe Centers Network [MLPCN]
# Assay Submitter (PI): Xiaodong Cheng, The University of Texas Medical Branch
# Briefly, three uL of reagents (100 nM EPAC1, 250 nM RAP1B-BODIPY-GDP, 50 uM GDP) were dispensed into a 1536-well Greiner black solid-bottom medium binding assay plate. Controls and test compounds (23 nL) were transferred to the plate via a Kalypsys pin tool equipped with a 1536-pin array. The plates were centrifuged at 1,000 rpm for 15 seconds followed by 5 minute incubation at room temperature. The assay plates were read at 5 minute intervals for 30 minutes in the ViewLux plate reader using 480nm excitation and 540nm emission filters. The results were normalized to the agonist positive control of 6.5 mM cAMP.
# Potency is the fitted concentration of half-maximal effect.
Structure (SMILES),activation,Potency
Cc1ccccc1N1C(=O)C2ON(c3ccccc3)C(c3ccncc3)C2C1=O (stereo not given),14.8%,
COCC1CCCCN1C(=O)c1cc(COc2ccc(C)c(C)c2)on1 (stereo not given),-12.2%,
O=C(c1cnn2ccccc12)N1CCc2ccccc21,-2.29%,
O=C(CSc1nnc(-c2ccncc2)o1)NCc1ccc(Cl)cc1,13.5%,
CCC1CCCCN1C(=S)Nc1ccc(S(=O)(=O)Nc2ncccn2)cc1 (stereo not given),12.6%,
O=c1c2ccccc2ccc2ccc(P(=O)(O)O)cc12,-18%,
CC(=O)N1c2ccc(S(=O)(=O)N3CCCC(C(=O)NCc4ccc(Cl)cc4)C3)cc2CC1C (stereo not given),2.25%,
NS(=O)(=O)c1ccc(N=Cc2ccc(Br)s2)cc1,5.66%,
C(#CCN1CCOCC1)CCCN1CCOCC1,-5.58%,
O=C(O)C1=NN(c2c(F)c(F)cc(F)c2F)C(=O)CC1,10.4%,
COc1cc(NS(=O)(=O)c2ccc(N/C=C(\C=O)c3nc4cc(Cl)ccc4o3)cc2)nc(OC)n1,-5.9%,
Cc1cccc(CCNS(=O)(=O)c2ccc(S(=O)(=O)NC3CCCC3)cc2)c1,0.785%,
Cc1ccc(Cl)cc1NC(=O)COC(=O)CC(C)(C)C,2.13%,
Cn1c(NC(=O)c2ccco2)c(-c2ccccc2Cl)c(=O)c2ccccc21,-0.86%,
COc1ccc([N+](=O)[O-])cc1NC(=O)C(C)OC(=O)C1c2ccccc2Oc2ccccc21 (stereo not given),5.45%,
CCOC(=O)C1CCN(Cc2ccc(-c3ccccc3)cc2)CC1,12%,
N#CCCCn1c(O)c(N=NC(=O)C(O)c2ccccc2)c2ccccc21 (stereo not given),6.57%,
COC(=O)c1c(C)cc(O)c(C)c1O,-12.7%,
CCCCCn1c(SCCC(C)C)nc2c1c(=O)[nH]c(=O)n2C,-27.6%,
CC(C)Cc1nnc(NC(=O)CN2C(=O)NC3(CCCCC3)C2=O)s1,2.71%,
Cc1ccc(CN2CCN(c3ccccc3Cl)CC2)o1,3.65%,
COc1cccc(-c2ccc3c(c2)S(=O)(=O)c2cccc(C(=O)O)c2C3=O)c1OC,9.43%,
O=C(COc1ccc2ccccc2c1)N1CCN(C(=O)c2cccs2)CC1,-6.98%,
Cc1noc(C)c1CSCC(=O)Nc1ccc(Br)cc1Cl,0.706%,
NC(=O)C1CCN(C(=O)COc2ccc3c4c(c(=O)oc3c2)CCC4)CC1,2.5%,
CCOc1ccccc1C(=O)NC1CC2CCCC(C1)N2Cc1ccccc1 (stereo not given),-8.13%,
CN(C)c1ccc(C2Nc3ccccc3C(=O)N2NS(=O)(=O)c2ccccc2)cc1 (stereo not given),12.9%,

Structure (SMILES),activation,Potency
Cc1ccccc1Cn1c2ccccc2c2cnn(CC(=O)NCc3ccco3)c(=O)c21,-17.4%,
O=c1cccc(-c2ccc(Br)cc2)o1,1.51%,
Cc1n[nH]c(=O)c2c1nnn2Cc1ccc(F)cc1,9.7%,
CC(=O)Nc1ccc(S(=O)(=O)N(C)CC(=O)NCCC2=CCCCC2)cc1,-4.75%,
COC(=O)c1ccccc1NC(=O)CSc1nc2c(c(=O)[nH]1)CCC2,5.97%,
C=CCN1CCN(c2ccncc2S(=O)(=O)N2CCN(C)CC2)CC1,8.73%,
Cn1c(=O)[nH]c(=O)c2c1[nH]c(=S)n2Cc1ccccc1,-0.212%,
COCC(C)n1c(C)cc(C(=O)CSc2cc(C)c3ccccc3n2)c1C (stereo not given),15.4%,
Cc1ccc([C@H]2C[C@H](O)[C@@H](n3cc(COC(=O)c4ccccc4)nn3)CN2C(=O)C2CCCCC2)cc1,-25.7%,
Cn1c(=O)[nH]c(=O)c2c1nc(N(CCO)Cc1ccccc1)n2Cc1ccccc1Cl,-2.01%,
CCCn1c(C)cc(/C=C(\C#N)C(=O)OCC(=O)N(C)c2c(N)n(Cc3ccccc3)c(=O)[nH]c2=O)c1C,5.74%,
CCN(CC)c1ccc2oc(=O)c(C)nc2c1,,100 µM (active)
COc1ccccc1N1CCN(S(=O)(=O)CCNC(=O)c2ccc(OC(C)C)cc2)CC1,9.05%,
O=c1ccc2c(-c3ccccc3S(=O)(=O)O)c3ccc(O)c(O)c3oc-2c1O,-10.7%,
CCc1c(C)sc(NC(=O)OC)c1C(=O)N1CCOCC1,-5.41%,
CCCCC(=O)N(c1ccc(OC)cc1)C1C=CS(=O)(=O)C1 (stereo not given),4.76%,
CCCCNC(=O)N1CCCC(N(C)CCc2ccc(OC)c(OC)c2)C1 (stereo not given),-9.76%,
C[n+]1ccc(/C=C/c2c[nH]c3ccccc23)cc1,,100 µM (active)
NC(=O)C1=C[C@H](c2csc3ccccc23)C[C@H](OCc2ccc(CO)cc2)O1,3.72%,
Cc1ccc(NS(=O)(=O)c2cn(C)c(=O)n(C)c2=O)c(C)c1,-4.61%,
CC(=O)Nc1ccc(S(=O)(=O)N2CCN(C(=O)c3ccccc3F)CC2)cc1,2.19%,
COc1cccc(C(=O)N2CCC(n3nccc3NC(=O)C3CCOC3)CC2)c1 (stereo not given),7.16%,
CC(=O)N[C@H]1[C@H]([C@H](O)[C@H](O)CO)OC(C(=O)O)=C[C@@H]1O,-3.76%,
Cc1nn2c(NCCN(C)C)c3c(nc2c1-c1ccccc1)CCC3,1.01%,
CCC1(c2ccccc2)NC(=O)N(CC(=O)Nc2ccccc2C(=O)NC2CCCC2)C1=O (stereo not given),0.865%,
COc1ccc(-c2cc(NC=O)c3ncc(-c4ccccc4)n3c2)cc1OC,9.19%,
CCOc1ccc(NS(=O)(=O)c2ccc(Cl)c(C(=O)N(C)Cc3cccnc3)c2)cc1,-9.4%,

Structure (SMILES),activation,Potency
COC(=O)/C=C(\Oc1ccccc1)C1(O)CCCCC1,-5.2%,
CCOC(=O)[C@]12CCCC=C1N(Cc1ccc(Cl)cc1Cl)C(=O)[C@H](CC(=O)N1CCCCC1)C2,-4.78%,
COc1ccc(C)cc1NC(=O)CN1c2cccc3cccc(c23)S1(=O)=O,-4.18%,
CCn1cc(CN2CCN(CC(C)(C)C)C(CCO)C2)c2ccccc21 (stereo not given),-3.98%,
Cc1ccc(CCNC(=O)C2CCN(S(=O)(=O)N3CCCC3)CC2)cc1,-0.549%,
CN(CC(O)COc1ccc(S(=O)(=O)N2CCOCC2)cc1Cl)C1CCCCC1 (stereo not given),7.39%,
CC(NC(=O)CCC(=O)N1CCN(S(=O)(=O)c2ccc(Cl)cc2)CC1)c1ccccc1 (stereo not given),4.86%,
CCN(CC)S(=O)(=O)c1cc([N+](=O)[O-])ccc1NNC(=O)Nc1ccccc1,17%,
Cc1cccc(OCC(O)Cn2c(N3CCCCC3)nc3c2c(=O)[nH]c(=O)n3C)c1 (stereo not given),-3.51%,
CC(Cc1cccs1)NC(=O)c1cccc(Cl)c1 (stereo not given),5.93%,
Cc1sc2ncn(CC(=O)NCCCC(=O)N(C)Cc3ccccc3)c(=O)c2c1C,-8.88%,
CCCc1ccc(OCC(O)CN2CCN(CCO)CC2)cc1 (stereo not given),11%,
C[C@H]1CN([C@@H](C)CO)C(=O)CCCn2cc(nn2)CO[C@@H]1CN(C)S(=O)(=O)c1cccc(C#N)c1,1.15%,
Cc1nc(NC(=O)C23CCC(C)(C(=O)O2)C3(C)C)sc1C (stereo not given),4.04%,
CCOc1ccc(S(=O)(=O)N/N=C(\C)c2ccc(Cl)c(Cl)c2Cl)cc1,-2.38%,
CC(C)(C)n1nnnc1C(c1ccccc1F)N1CCN(C(=O)c2ccco2)CC1 (stereo not given),1.91%,
Cc1cc(NS(=O)(=O)c2ccc(NC(=O)C(C)Oc3cccc(C)c3C)cc2)nc(C)n1 (stereo not given),2.53%,
Cc1cc(C)cc(NC(=O)C(c2ccccc2)N2CCN(CC(=O)N3CCCC3)CC2)c1 (stereo not given),4.7%,
O=C(O)CSCNC(=O)CC12CC3CC(CC(C3)C1)C2,2.38%,
Cc1cc(NC(=O)/C=C/C(=O)N(c2ccccc2C)C(C(=O)NC2CCCC2)c2ccc(F)cc2)no1 (stereo not given),15.6%,
OCCN1CCOCCOCCN(CCO)CCN(CCO)CC1,1.4%,
CCOC(=O)N1CCC(N(CCOC)C(=O)Nc2ccc(C)c(C)c2)CC1,7.87%,
COc1ccc(N2CCN(C(CNS(=O)(=O)c3ccc(C)cc3)c3ccccc3)CC2)cc1 (stereo not given),8.4%,
Cc1cc(C)n2nc(C(=O)N(C)C(c3ccccc3)c3ccccc3)nc2n1,-4.38%,
CC1(C)CC(=O)c2c(n(S(=O)(=O)c3ccccc3)c3ccc(NS(=O)(=O)c4ccccc4)cc23)C1,2.81%,
Cc1cc2nc3c(=O)n(Cc4ccccc4)c(=O)[nH]c3nc2cc1N,,100 µM (active)
